Experimental data taken from PubChem BioAssay.
Inconclusive results are not listed. Calls of active or inactive are those of the source. Rule as the data show it, unless noted: active = inhibition above about 80%; inactive = the rest.

Assays:
[1] = growth inhibition, single agent or in combination, cell-based, chromothripsis tumors, cisplatin or BGB combos (AID 1671449); conditions: LFS_MB_P medulloblastoma cells;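 also: cells exposed for 96 hours; 0% = vehicle DMSO and 100% = killing by high DMSO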
[2] = growth inhibition, single agent and combos, cell-based, chromothripsis tumors, cisplatin or BGB combos (AID 1671450); conditions: HDN33 neuroblastoma cells, stronger effect = higher value;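 also: cells exposed to compound for four days; 0% = vehicle DMSO and 100% = cell killing by high DMSO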
[3] = growth inhibition, single agents and combos, ICB984, cell-based, cisplatin or BGB combos, synergistic combos for chromothripsis tumors (AID 1671451; call rule not given here;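 also: cells exposed for 96 hours before readout; 0% = vehicle DMSO and 100% = killing by high DMSO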); conditions: ICB984 medulloblastoma cells, drug combinations, stronger effect = higher value
[4] = growth inhibition, single agents and combos, LFS_MB_1R, cell-based, cisplatin or BGB combos, synergistic combos for chromothripsis tumors (AID 1671452); conditions: LFS_MB_1R medulloblastoma cells, stronger effect = higher value;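 also: cells exposed for 96 hours before readout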
[5] = growth inhibition, single agents and combos, HTB85, cell-based, BGB or cisplatin IC20 combos, synergistic combos for chromothripsis tumors (AID 1671453); conditions: HTB85 osteosarcoma cells, drug combinations, stronger effect = higher value;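 also: cells exposed for 96 hours before readout; 0% = vehicle DMSO and 100% = high DMSO killing control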
[6] = growth inhibition, single agents and combos, CRL2098, cell-based, BGB or cisplatin IC20 combos, synergistic combos for chromothripsis tumors (AID 1671454); conditions: CRL2098 osteosarcoma cells, drug combinations, stronger effect = higher value;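 also: cells exposed for 96 h before readout; 0% = vehicle DMSO and 100% = killing by high DMSO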
[7] = growth inhibition, single agents and combos, HD-MB03, cell-based, BGB or cisplatin IC20 combos, synergistic combos for chromothripsis tumors (AID 1671455; in the data active = inhibition above about 83%;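 also: 0% = vehicle DMSO and 100% = high DMSO as cytotoxic control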); conditions: HD-MB03 medulloblastoma cells, stronger effect = higher value
[8] = growth inhibition, single agents and combos, UWB1.289, cell-based, BGB or cisplatin combos, synergistic combos for chromothripsis tumors (AID 1671456); conditions: UWB1.289 ovarian carcinoma cells, stronger effect = higher value;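 also: cells exposed to compound for four days; 0% = vehicle DMSO and 100% = killing by high DMSO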
[9] = growth inhibition, single agents and combos, LFS_MB_2R, cell-based, cisplatin combos, synergistic combos for chromothripsis tumors (AID 1671457); conditions: LFS_MB_2R medulloblastoma cells, stronger effect = higher value;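 also: cells exposed to compound for four days before readout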
[10] = growth inhibition, MDA-MB-436, cell-based, BGB or cisplatin combos, synergistic combos for chromothripsis tumors (AID 1671458; call rule not given here;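 also: cells exposed for 96 hours; 0% = vehicle DMSO and 100% = killing by high DMSO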); conditions: MDA-MB-436 breast carcinoma growth inhibition, drug combinations, stronger effect = higher value
[11] = UWB1.289_BRCA1 ovarian cancer growth, cell-based, BGB or cisplatin combinations (AID 1671459); conditions: UWB1.289 BRCA1 ovarian carcinoma, drug combinations, stronger effect = higher value
[12] = drug combination toxicity in non-malignant astrocytes – cell-based, BGB or cisplatin IC20 combos, cytotoxicity control for chromothriptic childhood tumor combination screen (AID 1671460); conditions: Human astrocytes, viability inhibition, drug combinations, at 0.5 µM, stronger effect = higher value;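 also: cells exposed to compounds for 96 hours before viability readout; 0% = vehicle and 100% = killing control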
[13] = BT084 cell growth, single and combined drugs, ICGC_MB145, cisplatin and BGB IC40 combos (AID 1671461); conditions: BT084 medulloblastoma cells, drug combinations, stronger effect = higher value;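 also: cells exposed to drugs for 96 hours; 0% = vehicle DMSO and 100% = high DMSO full killing control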
[14] = RCMB18 cell growth, single agent and combined, cisplatin and BGB IC40 combos (AID 1671462); conditions: RCMB18 medulloblastoma cells, stronger effect = higher value;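 also: cells exposed to compound for four days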
[15] = CRL1545 cell growth, single agent and combined, cisplatin and BGB IC20 combos (AID 1671464); conditions: CRL1545 osteosarcoma cells, stronger effect = higher value;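 also: cells exposed to compound for 96 hours before readout; 0% = vehicle DMSO and 100% = high DMSO killing control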
[16] = rescue of PC12 cells from polyQ htt toxicity – LDH release (AID 1610); conditions: PC12 mutant huntingtin toxicity, final LDH at 4 uM, stronger effect = lower value
[17] = glutamate excitotoxicity neuroprotectants – cell-based, TUNEL DNA degradation staining, MNGlu (AID 1594; call rule not given here); conditions: motor neurons, glutamate-induced death, at 1 µM, stronger effect = higher value
[18] = measured here: combination with BGB IC40, at 0.05 µM
[19] = measured here: with BGB IC20 combination, at 0.5 µM
[20] = measured here: with cisplatin IC20 combination, at 0.5 µM
[21] = measured here: combination with cisplatin, at 0.5 µM
[22] = measured here: combination with cisplatin, at 5 µM

Compound: O=C(Nc1ccccc1)c1ccccc1O
- inhibition ([1]; at 0.5 µM, stronger effect = higher value): -6.1% (inactive)
- inhibition ([1]; measured here: combination with BGB IC20, at 0.005 µM): 6.63%
- inhibition ([1]; measured here: combination with BGB IC40, at 0.005 µM): 36%
- inhibition [1, 18]: -10.8%
- inhibition ([1]; measured here: combination with cisplatin, at 0.5 µM, stronger effect = higher value): -0.1%
- inhibition ([1]; measured here: combination with cisplatin, at 5 µM, stronger effect = higher value): 3.47%
- inhibition ([2]; BGB combo, at 5 µM): 22.1%
- inhibition ([2]; at 0.5 µM): 6.53% (inactive)
- inhibition ([2]; cisplatin combo, at 5 µM): 16.8%
- inhibition [2, 19]: 4%
- inhibition [2, 20]: 11.1%
- inhibition ([2]; single agent, at 5 µM): 27.8%
- inhibition ([3]; BGB IC20 combo, at 0.005 µM): -13.9%
- inhibition ([3]; BGB IC40 combo, at 0.005 µM): -1.37%
- inhibition ([3]; BGB IC40 combo, at 0.05 µM): 0.369%
- inhibition ([3]; at 0.5 µM): -10.1% (inactive)
- inhibition ([3]; cisplatin combo, at 0.05 µM): 0.369%
- inhibition ([3]; cisplatin combo, at 0.5 µM): -23.4%
- inhibition ([3]; cisplatin combo, at 5 µM): -15.5%
- inhibition ([3]; measured here: 5 uM single agent, at 5 µM): 19.2%
- inhibition ([4]; at 0.5 µM): -12.4% (inactive)
- inhibition [4, 18]: -23.1%
- inhibition [4, 21]: -15.5%
- inhibition [4, 22]: 13.9%
- inhibition ([5]; at 0.5 µM): 1.9% (inactive)
- inhibition ([5]; measured here: with BGB IC20, at 0.5 µM): -7.23%
- inhibition ([5]; measured here: with BGB IC20, at 5 µM): 16.9%
- inhibition ([5]; measured here: with cisplatin IC20, at 0.5 µM): 3.88%
- inhibition ([5]; measured here: with cisplatin IC20, at 5 µM): 16.9%
- inhibition ([5]; single agent, at 5 µM): 20.7%
- inhibition ([6]; at 0.5 µM): -8.88% (inactive)
- inhibition ([6]; measured here: combination with BGB at IC20, at 0.5 µM): -7.52%
- inhibition ([6]; measured here: combination with cisplatin at IC20, at 0.5 µM): 4.38%
- inhibition ([7]; at 0.5 µM): -0.28% (inactive)
- inhibition ([7]; measured here: combo with BGB at IC20, at 0.5 µM): 1.59%
- inhibition ([7]; measured here: combo with cisplatin at IC20, at 0.5 µM): -2.6%
- inhibition ([8]; at 0.5 µM): 10.7% (inactive)
- inhibition ([8]; measured here: inhibition with BGB combination, at 0.05 µM): 0.707%
- inhibition ([8]; measured here: inhibition with cisplatin combination, at 0.05 µM): -5.75%
- inhibition ([9]; at 0.5 µM): 6.25% (inactive)
- inhibition [9, 21]: 7.79%
- inhibition [9, 22]: 26.7%
- inhibition ([10]; at 0.5 µM): -7.25% (inactive)
- inhibition ([10]; measured here: BGB combination, at 0.5 µM): -6.93%
- inhibition ([10]; measured here: BGB combination, at 5 µM): 9.41%
- inhibition ([10]; measured here: cisplatin combination, at 0.5 µM): -18%
- inhibition ([10]; measured here: cisplatin combination, at 5 µM): 28.1%
- inhibition ([11]; BGB combination, concentration series, at 5 µM): 20.8%
- inhibition ([11]; at 0.5 µM): 4.85% (inactive)
- inhibition ([11]; cisplatin combination, concentration series, at 5 µM): 20.1%
- inhibition [12]: 6.87% (inactive)
- inhibition ([12]; measured here: combo with BGB IC20): 7.24%
- inhibition ([12]; measured here: combo with cisplatin IC20): 10.9%
- inhibition ([13]; at 0.5 µM): 1.08% (inactive)
- inhibition ([13]; cisplatin combination, at 0.5 µM): 7.73%
- inhibition ([13]; cisplatin combination, at 5 µM): -4.41%
- inhibition ([13]; measured here: BGB IC40 combination 0.05 uM, at 0.05 µM): 23%
- inhibition ([13]; single agent, at 5 µM): 16.7%
- inhibition ([14]; at 0.5 µM): 11.8% (inactive)
- inhibition ([14]; cisplatin combo, at 5 µM): 41.7%
- inhibition ([14]; measured here: BGB IC40 combination, at 0.05 µM): -1.52%
- inhibition [14, 21]: 26.1%
- inhibition ([14]; single agent, at 5 µM): 5.55%
- inhibition ([15]; at 0.5 µM): -2.83% (inactive)
- inhibition [15, 19]: 17.8%
- inhibition [15, 20]: -13.1%
- inhibition ([15]; single agent, at 0.05 µM): 12.8%
- inhibition ([15]; single agent, at 5 µM): 42.5%

Compound: CO/N=C(/C(=O)N[C@@H]1C(=O)N2C(C(=O)O)=C(COC(C)=O)CS[C@H]12)c1csc(N)n1
- normalised LDH release [16]: 0.958

Compound: CC(C)[C@@H]1CC[C@@H](C)C[C@H]1O
- protection [17]: 54% (active)
